Screening results: PubChem, National Center for Advancing Translational Sciences (NCATS)
PLK1 PBD inh – qHTS for Inhibitors of PLK1-PDB (polo-like kinase 1 - polo-box domain): Primary Screen; Serine/threonine-protein kinase PLK1 (Homo sapiens), P53350; Plk1 PBD binding of FITC phosphopeptide, fluorescence polarization; Potency, µM, for the others: max response, negative = inhibition, hits mostly inhibitors; 360,000 tested, 2.8% active; AID 720504, 2013; further: series mostly up to about 57 µM; nearly all actives have a fitted effect of over 65% in size
RORg inh – qHTS for inhibitors of ROR gamma transcriptional activity. 310,000 tested, 5.4% active. Drosophila S2 Gal4-RORgamma UAS-luciferase reporter, 20 h. Nuclear receptor ROR-gamma (Mus musculus), P51450. Potency, µM (top dose mostly 53.6 µM), without a hit: at the highest dose activity change, negative = inhibition, actives largely listed as inhibitors. AID 2551, 2010; further: nearly all actives have a fitted effect of over 60% in size
Target sequence (P51450 whole entry, looked up, the tested form may be a part): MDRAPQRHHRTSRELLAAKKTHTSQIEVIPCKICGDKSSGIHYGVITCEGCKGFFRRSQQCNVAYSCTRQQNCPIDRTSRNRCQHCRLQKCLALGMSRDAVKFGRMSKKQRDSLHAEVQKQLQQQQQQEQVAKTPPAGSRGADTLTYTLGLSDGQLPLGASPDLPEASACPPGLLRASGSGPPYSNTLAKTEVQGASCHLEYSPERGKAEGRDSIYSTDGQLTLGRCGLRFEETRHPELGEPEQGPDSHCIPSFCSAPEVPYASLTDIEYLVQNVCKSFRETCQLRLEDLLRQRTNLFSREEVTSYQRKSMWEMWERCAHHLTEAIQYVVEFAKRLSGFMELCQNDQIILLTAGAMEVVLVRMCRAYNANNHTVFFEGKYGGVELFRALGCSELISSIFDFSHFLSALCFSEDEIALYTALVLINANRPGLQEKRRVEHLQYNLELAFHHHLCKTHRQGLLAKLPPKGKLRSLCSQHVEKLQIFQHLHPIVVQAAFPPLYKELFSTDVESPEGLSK
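In this cell-based reporter format, copper sulfate (700 uM final) drives Gal4–ROR gamma fusion expression from a metallothionein promoter in Drosophila Schneider cells; compounds preincubated 1 hr, reporter read after 20 hr at ambient temperature.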
VP16 counter – VP16 counterscreen qHTS for inhibitors of ROR gamma transcriptional activity; Drosophila S2 Gal4-VP16 UAS-luciferase, luminescence, 20 h; Potency, µM (doses to about 53.6 µM), without a hit: at the top dose activity, negative = inhibition, hits mostly inhibitors; 310,000 tested, 3.5% active; AID 2546, 2010;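 further: Gal4-VP16 expression switched on by copper sulfate through the metallothionein promoter; nearly all actives have a fitted effect of over 50% in size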
Sfp PPTase inh – qHTS Assay for Inhibitors of Bacillus subtilis Sfp phosphopantetheinyl transferase (PPTase); Biochemical Sfp PPTase activity, qHTS; 310,000 tested, 3.5% active; 4'-phosphopantetheinyl transferase ffp (Bacillus subtilis), Q9F4F7; Potency, µM, inactives show largest response in the series, negative = inhibition, most hits filed as inhibitors;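 further: the enzyme is Sfp with the accession as filed and its product quenches rhodamine fluorescence; 0% = enzyme reaction without inhibitor and -100% = no enzyme wells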
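Compounds were incubated with enzyme (final 15 nM) for 15 min at room temperature before substrate addition started the reaction. Fluorescence at 525 nm excitation, 598 nm emission was recorded immediately and after 30 minutes.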
ALDH1A1 block – qHTS Assay for Inhibitors of Aldehyde Dehydrogenase 1 (ALDH1A1); Aldehyde dehydrogenase 1A1 (Homo sapiens), P00352; Purified ALDH1A1, NADH fluorescence, propionaldehyde substrate; Potency, µM (highest dose often 75.3 µM), without a hit: top-dose activity, negative = inhibition, usual class: inhibitors; 220,000 tested, 7.3% active; AID 1030, 2008; active means well fitted inhibition curve with a large enough effect, not every such curve was filed as active; inconclusive means small, poorly fitted or top-dose-only effect, or another doubt; inactive means no such curve, though single readings can be large or run the other way;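 further: plate controls were no enzyme wells and a reference inhibitor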
The depositor's hits bear a star; ? = inconclusive; nt = no result given; ! = not confirmed by another sample; [ ] = dose if it differs, or a comment. Hits are enriched below; roughly 12% of the tested compounds scored in any of these assays. Unless noted, the call rests on the fitted dose curve; in most records, active means well fitted curve in the direction sought with a large enough effect; inconclusive means small, poorly fitted or top-dose-only effect, or another doubt; inactive means no such curve, though single readings can be large; an effect the other way counts as inactive or inconclusive. Unless noted, on the % scale 0 is the no-effect control and ±100 the full control effect; potency means the concentration at half of the fitted maximal effect.

SMILES | PLK1 PBD inh | RORg inh | VP16 counter | Sfp PPTase inh | ALDH1A1 block
O=C(O)CC1S/C(=N/N=C/c2ccc(-c3ccc(Cl)cc3[N+](=O)[O-])o2)NC1=O (configuration not stated) | 16.8µM* | 9.7% | 18.1% | 39.8µM* | 22.4µM*
Cc1oc(-c2cccs2)cc1C(=O)N1CCCC(C)(C(=O)O)C1 (configuration not stated) | -8.1% | nt | nt | nt | nt
Cc1cc(C)nc(SCC(=O)c2ccc(C)c(C)c2)n1 | -1.3% | -32.7% | 4.4% | -9.2% | nt
O=S(=O)(Nc1ccc(O)c(NS(=O)(=O)c2ccccc2)c1)c1ccccc1 | -9.9% | -10.8% | ? | 39.8µM* | nt
C/C(=N\NC(=O)c1cccs1)c1ccc(C(=O)O)s1 | -2.3% | 16.5% | 2.3% | 2.7% | nt
Cc1ccc(C2C(C#N)=C(N)SC(N)=C2C#N)o1 | nt | -32.8% | 5.5% | 12.6µM* | ?
Cc1ccccc1NC(=O)c1ccccc1O | -11.6% | ? | ? | 19.4% | ?
O=C(CNc1ccc(Br)cc1)c1ccc(O)cc1 | ? | -2.4% | ? | 39.8µM* | 11.2µM*
C[C@]12C[C@H](O)C3[C@@H](CCC4=CC(=O)CC[C@@]43C)[C@@H]1CC[C@@H]2C(=O)CO (some centres not stated) | nt | nt | nt | nt | -8.6%
O=C(CSc1ccccn1)Nc1ccc(NC(=O)CSc2ccccn2)cc1 | 0.8% | 0.4% | -5.3% | 3.8% | -7.2%
Cc1cccc(-c2nsc(SCC(=O)N3CCCC3)n2)c1 | ? | 7.08µM* | ? | ? | -8.3%
O=C(CSc1ccccn1)N1CCN(c2ccccc2)CC1 | 21.2µM* | 15.1% | 1.5% | -17.5% | -15.3%
Cc1ccsc1C(=O)NC(C)c1ccccc1 (configuration not stated) | -13.4% | -37.9% | -11.8% | 0.2% | nt
Cc1ccc(C)c(/C=N/n2cc(-c3ccccc3)[nH]c2=S)c1 | -11.8% | 0.282µM* | ? | 4.1% | -2.5%
c1cncc(CSc2nnc(-c3cccnc3)n2Cc2ccco2)c1 | nt | 4.9% | 0.5% | 15.6% | 1.9%
COCCn1c(=S)[nH]c2cc(C(=O)NCCc3ccccc3)ccc2c1=O | -6.8% | -11.0% | 2.0% | 11.9% | nt
CC(C)C[C@H]1CN(CCCC[C@H]2CNC(=O)C(=O)N2CCc2ccc(O)cc2)C(=O)C(=O)N1CCC1CCCCC1 | -0.8% | nt | nt | nt | nt
CCN(CC)C(=S)NC(=O)c1ccc(F)cc1 | -5.4% | 0.794µM* | 2.82µM* | 1.1% | -6.2%
COc1cc(C2C(C#N)=C(N)Oc3cc(C)n(CC4CCCO4)c(=O)c32)cc2c1OCO2 (configuration not stated) | -10.1% | 8.9% | -5.7% | -28.7% | 25.1µM*
NCCCCCCNS(=O)(=O)c1cccc2c(Cl)cccc12 | -5.0% | 25.4% | 14.9% | 63.1µM*! | 6.7%
CC1CCN(S(=O)(=O)c2ccc([N+](=O)[O-])cc2)CC1 | -13.0% | 1.7% | 15.7% | 11.3% | nt
COc1ccccc1N1C(C)=CC(=C(C#N)c2nc3ccccc3s2)C=C1C | ? | 7.08µM* | ? | 3.4% | -0.4%
CCCN(Cc1ccccc1)C(=S)Nc1cccc(C)c1C | -3.9% | ? | -4.6% | 7.5% | 14.5%
COc1ccc(NC(=S)NCCCCCC(=O)C[N+](=O)[O-])cc1 | 23.8µM* | 4.47µM* | ? | -33.8% | 2.51µM*
C/C=C/C=C/C(=O)[C@@H]1[C@@H]([C@]2(C)OC(=O)C(C)=C2O)[C@H]2/C(=C(O)/C=C/C=C/C)C(=O)[C@]1(C)C(=O)C2(C)O (some centres not stated) | ? | -27.4% | -1.5% | 50.1µM* | nt
SMILES | PLK1 PBD inh | RORg inh | VP16 counter | Sfp PPTase inh | ALDH1A1 block
C1CCCCCC(=NNc2nn[nH]n2)CCCCC1 | -7.5% | 2.0% | -0.7% | 39.8µM* | nt
COC(=O)c1c(NC(=O)CSc2nnc(-c3ccco3)n2C)sc(C)c1C | 29.9µM* | 4.7% | -6.4% | 3.5% | 2.2%
O=C1CCC=C1C(O)c1ccc2c(c1)OCO2 (configuration not stated) | nt | -7.3% | -0.9% | 8.2% | -1.5%
CC(=O)NC(=O)Nc1sc(=S)n(C)c1C | -6.7% | -6.4% | 0.8% | -8.2% | -0.8%
O=C(NN=Cc1c(O)ccc2ccccc12)c1ccc2c(c1)OCO2 | -14.6% | nt | nt | nt | nt
c1ccc(N2CCN(Cc3nnnn3C3CCCCC3)CC2)cc1 | -1.2% | 0.8% | 1.9% | -8.6% | 28.2µM*
CC(C(=O)Nc1cccnc1)N1C(=O)C2C3C=CC(C3)C2C1=O (configuration not stated) | 0.3% | -6.3% | -5.3% | 9.1% | 20µM*
CC(C)Oc1ccc(/C(O)=C2/C(=O)C(=O)N(CCN3CCOCC3)C2c2ccccc2)cc1 (configuration not stated) | -5.1% | 9.2% | 3.6% | -4.2% | 22.4µM*
Fc1cccc(/C=N/n2c(C3CCCCC3)n[nH]c2=S)c1 | -13.5% | 3.98µM* | 8.91µM* | 4.8% | nt
c1ccc(-c2ccc(N3CCCC4(CCNCC4)C3)cc2)cc1 | nt | ? | ? | 28.2µM* | ?
O=C(O)C1=C(C(=O)Nc2cc(C(F)(F)F)ccc2Cl)CCCC1 | 7.4% | -0.9% | -11.5% | 7.1% | -10.7%
CCN1CCN(C(CNS(=O)(=O)c2cccs2)c2cccnc2)CC1 (configuration not stated) | -7.2% | -9.2% | -13.6% | 3.0% | nt
COc1ccc(NC(=O)c2cccc(NC(=O)c3ccccc3)c2)cc1 | -10.0% | ? | 27.4% | 7.5% | nt
Cc1ccsc1-c1nc(-c2ccccc2)c(-c2ccccc2)[nH]1 | -1.1% | 3.98µM* | ? | 11.0% | ?
CN1OC[C@@H]2CN(Cc3ccccc3)[C@H](c3ccc(-n4ccnc4)cc3)C[C@@H]21 | -4.8% | nt | nt | nt | nt
O=C(NCc1cccs1)C1CCN(S(=O)(=O)c2ccc(Br)s2)CC1 | -12.0% | 15.5% | 19.0% | 11.2% | -2.9%
O=C(Nc1ccc2nc(-c3ccco3)c(-c3ccco3)nc2c1)N1CCN(c2ccccn2)CC1 | 5.32µM* | 22.1% | -9.8% | 20µM* | 8.1%
Cc1cc(C(=O)N/N=C/c2ccc(N(C)C)cc2)c2ccccc2n1 | -5.7% | 15.8µM* | -6.8% | 11.2% | 35.5µM*
CN(C)S(=O)(=O)c1cccc(NC(=S)NN=C(Cc2ccccc2)Cc2ccccc2)c1 | 1.2% | 12.6µM* | ? | -14.3% | ?
O=C(O/N=C\c1ccc(N2CCCCC2)c([N+](=O)[O-])c1)c1cccc(C(F)(F)F)c1 | 0.9% | 14.0% | -5.4%[0.365 µM] | 0.7% | ?
CCOC(=O)COc1ccc(S(=O)(=O)NCCC2=CCCCC2)cc1 | -8.7% | -11.7% | 2.5% | 3.0% | 31.6µM*
CCN1CCN(C(=S)c2ccc([N+](=O)[O-])cc2)CC1 | 11.9µM* | -16.0% | 6.9% | 12.6µM* | ?
C=CCNC(=O)N1CCc2nc(-c3ccc(OC)cc3C)c3c(c2C1)CO[C@@H](c1ccccc1)C3 | nt | nt | nt | 7.0% | ?
CN1CCN(CCCNN)CC1 | nt | nt | nt | nt | 14.0%[13.5 µM]
